PMK inhibit = S. pneumoniae PMK inhibitors, primary screen, biochemical, mevalonate pathway, pilot trial included; phosphomevalonate kinase (Streptococcus pneumoniae D39); purified PMK, PK/LDH-coupled NADH absorbance 340 nm; inhibition, % at 10 µM; 0.49% of 65,000 active; AID 539, 2006;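 active = top-ranked compounds by inhibition in the single 10 µM screen, taking a fixed number of the strongest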;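 also: 0% = full reaction with DMSO carrier and 100% = background rate without enzyme reaction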
DPM-DC inhibit = S. pneumoniae DPM-DC inhibitors, primary screen, biochemical, PK/LDH-coupled NADH fluorescence; purified DPM-DC; diphosphomevalonate decarboxylase (Streptococcus pneumoniae D39); calls only at 10 µM; 0.49% of 65,000 active;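 active = the 320 compounds with the highest percent inhibition in the single-dose primary screen, excluding strongly autofluorescent ones, cut at about 32% in these data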;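 also: kinetic rate of NADH fluorescence loss reporting ADP formed by the decarboxylase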
NADH enzymes = inhibitors of PK/LDH coupling enzymes, profiling panel, artefact control, biochemical, MLSMR library; 0.02% of 65,000 active; IC50, µM (series often up to 10 µM), for inactives: at the highest dose inhibition; coupled PK/LDH NADH assays, four targets;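 active = single-dose screening hits from any of four coupled enzyme assays that gave an IC50 when retested across doses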;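 also: the DPM-DC format reads NADH fluorescence rather than 340 nm absorbance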
MK inhibit = S. pneumoniae MK inhibitors, primary screen, biochemical, PK/LDH-coupled NADH absorbance; mevalonate kinase [Streptococcus pneumoniae D39]; purified MK, PK/LDH-coupled NADH absorbance 340 nm; inhibition, % at 10 µM; 0.48% of 65,000 active; AID 555, 2006;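 active = ranked among the strongest by inhibition in the single 10 µM screen, a fixed top-ranked set picked for dose follow-up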
Autofluor 339 = intrinsic fluorescence of library compounds, ex339/em460 – biochemical, MLSMR library, data from DPM-DC assay, artefact control, profiling panel; AID 709, 2007; 5.5% of 65,000 active; fluorescence fold increase at 10 µM; compound autofluorescence, ex339/em460 nm, NADH buffer; stronger effect = higher value; 1 = no-compound wells, NADH background;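 active = at 10 µM, mean starting fluorescence two-fold or more over control wells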;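 also: signal is the first read of a kinetic run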
A340 absorber = compound light absorbance at 340 nm, profiling panel, artefact control, biochemical, MLSMR library, data from PS, PMK, MK assays; compound absorbance at 340 nm, fold over control; fold change at 10 µM; 65,000 tested, under 10 active;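 active = at 10 µM dose, initial 340 nm absorbance at least 2 fold that of control wells; inactive = change under 2 fold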;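 also: initial absorbance extrapolated from kinetic A340 decline of NADH oxidation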
Active calls of the source: *; i = inactive; . = no result shown; + = active, no number. Shown are actives, neighbours in structure and some others; about 6.3% of the full set was active somewhere.

SMILES	PMK inhibit	DPM-DC inhibit	NADH enzymes	MK inhibit	Autofluor 339	A340 absorber
O=C(NCC(c1cccnc1)N1CCN(c2ccccc2F)CC1)c1cccc(Cl)c1 (stereo not given)	14.0	i	5.0%	0.0	1.1	1.01
CCC(=O)N(Cc1cc2cc(OC)ccc2[nH]c1=O)c1cccc(C)c1	10.0	i	11.0%	5.0	3*	1.03
Cc1cc(C)n(-c2nc(NCCCO)c3c4c(sc3n2)CCCC4)n1	7.0	i	8.0%	0.0	2.62*	1.06
CCC(C)(C)n1nnnc1CN(Cc1ccco1)Cc1cc2cc3c(cc2[nH]c1=O)OCO3	8.0	.	8.0%	7.0	3.52*	1.15
Cc1nn(CCC(=O)O)c2nc(-c3cccnc3)cc(C(F)(F)F)c12	5.0	.	5.0%	5.0	4.93*	1.09
Cc1cnn(C(=S)NCC2CCCO2)c1 (stereo not given)	0.0	i	2.0%	5.0	1.08	1.01
COc1ccccc1-c1nc(C#N)c(N2CCN(c3cccc(Cl)c3)CC2)o1	18.0	.	18.0%	17.0	3.52*	0.91
Cc1ccc2cc(-c3noc(C4CCCCC4)n3)c(=O)[nH]c2c1	0.0	.	0.0%	0.0	2.19*	1.11
O=C(CSc1nc2ccccc2c(=O)n1Cc1ccco1)c1ccccc1	10.0	i	5.0%	6.0	1.09	0.98
CSc1nc2nc(-c3ccccc3)cc(C(F)(F)F)n2n1	3.0	.	3.0%	2.0	3.83*	1.17
CNc1nn(-c2cccc(Cl)c2)nc1N	16.0	i	5.0%	0.0	1.17	1.09
COCC(=O)N(Cc1cc2cc(OC)ccc2[nH]c1=O)c1ccc(C)cc1	16.0	.	9.0%	1.0	2.1*	1.08
CCOc1ccc2[nH]c(=O)c(CN(Cc3ccc(F)cc3)C(=O)N3CCCC3)cc2c1	13.0	i	11.0%	6.0	2.76*	1.03
O=C(C1CCN(S(=O)(=O)c2cccc3cccnc23)CC1)N1CCN(c2ccc(Cl)cc2)CC1	15.0	i	16.0%	3.0	1.14	1.05
CCOc1ccc(Nc2nc(Cc3nnc(SCC(=O)NCc4ccco4)n3CC)cs2)cc1	9.0	i	3.0%	0.0	1.09	0.99
CC(C(=O)NCC1CCCO1)N(C(=O)c1snc(C(N)=O)c1N)c1cccc(F)c1 (stereo not given)	19.0	i	20.0%	13.0	3.9*	1.05
COc1ccc(OC)c(-c2cc(C(=O)Nc3c(C)nn(Cc4ccccc4)c3C)no2)c1	13.0	i	5.0%	1.0	1.43	1.03
Cc1cccc2cc(CN(Cc3ccco3)S(=O)(=O)c3ccc4c(c3)OCCO4)c(=O)[nH]c12	5.0	+	17.0%	5.0	1.42	1.02
CCS(=O)(=O)N1CCC(C(=O)NCC2CCCO2)CC1 (stereo not given)	25.0*	i	8.0%	0.0	1.06	1
Cc1nc2c3c(-c4ccccc4)nc(N4CCOCC4)nc3nn2c(C)c1CCC(=O)O	11.0	i	13.0%	0.0	3.69*	1.09
COCc1nnc(NS(=O)(=O)c2ccc(Br)cc2)s1	4.0	i	3.0%	3.0	1.06	1.02
O=C1CCCC2=C1C1(CCCCC1)N=C(Nc1nc3ccccc3s1)N2	7.0	i	7.0%	14.0	2.3*	1.07
N=c1c(S(=O)(=O)c2ccccc2)cc2c(=O)n3ccccc3nc2n1CCN1CCOCC1	3.0	.	8.0%	13.0	3.66*	1.06
CCn1c2c(c3cc(Cl)ccc31)CCCC2=O	4.0	i	8.0%	4.0	1.79	1.04
CCOC(=O)CSc1nnc([C@@H](NC(=O)OC(C)(C)C)C(C)C)o1	0.0	i	1.0%	4.0	1.15	1.04
COc1ccc(C2C3=C(CC(C)(C)CC3=O)Nc3c2c(=O)[nH]c(=O)n3Cc2ccccc2)cc1 (stereo not given)	12.0	i	6.0%	6.0	1.45	1.05
Cc1cc(-c2cccnc2)c(C#N)c(SCC#N)n1	3.0	i	2.0%	1.0	1.07	1.04
Cc1ccc2nc(-c3cccc(-c4nc5ccc(C)cc5o4)n3)oc2c1	24.0	i	10.0%	0.0	2.06*	1.05

Screening results as filed in PubChem BioAssay.
